Data: PubChem BioAssay AID1209 (Sanford-Burnham Center for Chemical Genomics, 2008)
In all, about 190,000 compounds went through this assay and about 810 (0.43%) were called active. Shown is part of a subset that was picked to be rich in actives. A number with no mark means an inactive call. Rule as the data show it: active = inhibition above about 50%; inactive = the rest.

Target: Mannose-6-phosphate isomerase (Homo sapiens) (UniProt P34949)
Test: inhibitors of human PMI, primary screen, biochemical, fluorescence intensity, coupled assay (AID 1209);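 also: plate controls were DMSO vehicle for no effect and wells lacking substrate for full effect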
Conditions: purified PMI enzyme, at 20 µM, stronger effect = higher value

Mannose-6-phosphate isomerase (Homo sapiens), sequence (P34949 whole entry, looked up): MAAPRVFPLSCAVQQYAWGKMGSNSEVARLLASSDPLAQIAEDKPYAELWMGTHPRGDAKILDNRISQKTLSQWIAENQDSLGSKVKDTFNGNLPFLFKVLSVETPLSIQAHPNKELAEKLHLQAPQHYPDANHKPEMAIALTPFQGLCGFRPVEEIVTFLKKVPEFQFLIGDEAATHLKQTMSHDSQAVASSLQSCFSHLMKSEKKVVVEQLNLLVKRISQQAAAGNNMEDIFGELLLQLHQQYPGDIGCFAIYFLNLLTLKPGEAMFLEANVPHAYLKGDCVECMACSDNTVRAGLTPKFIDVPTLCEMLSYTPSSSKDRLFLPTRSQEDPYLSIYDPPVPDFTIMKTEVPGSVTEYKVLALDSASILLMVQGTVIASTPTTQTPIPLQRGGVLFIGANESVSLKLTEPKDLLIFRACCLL

| SMILES | inhibition |
| --- | --- |
| O=C(Nc1ccc(N2CCOCC2)c2nonc12)C1CCCC1 | 53.4% (active) |
| CCCC(=O)n1nc(-c2cccnc2)nc1NCc1ccc(OC)cc1 | 86.5% (active) |
| O=C(O)CCCC(=O)Nc1ccc(OCc2nc3ccccc3s2)cc1 | 58.3% (active) |
| Cc1noc(C)c1COC(=O)CNC(=O)c1ccc(Cl)cc1 | -4.1% |
| CCC(CC)=C(C#N)C(=O)NC1CCCCC1 | -12.5% |
| Cc1onc(-c2ccccc2)c1C(=O)Nc1nnc(COc2ccc(Cl)cc2)s1 | 76.2% (active) |
| Cc1ccc(/C=N/N(C)C2=NS(=O)(=O)c3ccccc32)o1 | 107% (active) |
| Cc1ccc2[nH]c(=O)c(CN(CC3CCCO3)C(=S)NCc3ccco3)cc2c1 (stereo unspecified) | 17.8% |
| COc1ccc(N2CCN(S(=O)(=O)c3cccc(C(F)(F)F)c3)CC2)cc1 | -0.4% |
| COc1cc2c(cc1OC)CC(=O)N(C)CC2 | 3.4% |
| Cc1ccc(OCC(=O)Nc2ccc(-c3nc4ncccc4o3)cc2)c(C)c1 | 97.8% (active) |
| COc1ccc([C@H](C)NC[C@H](O)c2ccc(O)c(NC=O)c2)cc1 | 0.1% |
| Nc1nncn1C(=O)CCCN1C(=O)c2ccccc2C1=O | 5.4% |
| CC(=O)Nc1ccccc1C(=O)C(=O)Nc1ccc(C)c(F)c1 | 19.9% |
| Cc1sc2nc(CSc3n[nH]c(N)n3)[nH]c(=O)c2c1C | -10.2% |
| COc1ccc(-c2nc(CSCC(=O)NC3CCCc4ccccc43)c(C)o2)cc1 (stereo unspecified) | 7% |
| COc1cccc(C(=O)COc2ccc3ccc(=O)oc3c2)c1 | -1.6% |
| COc1ccc(C(=O)N/N=C(/C)c2cccc(NC(=O)C(F)(F)F)c2)cc1 | 0.4% |
| CCOC(=O)c1sc(NC(=O)CSc2nnc(Cc3ccccc3)o2)c(C(=O)OCC)c1C | 4.9% |
| COc1cc(/C=N/NC(=O)c2ccncc2)ccc1OCCN1CCCCC1 | -4.3% |
| CC(C)c1ccc(S(=O)(=O)/N=C2/C=CC(=O)c3ccccc32)cc1 | 34.5% |
| COC(=O)[C@H](CC(C)C)NC(=O)CCc1nnc(COc2ccccc2)o1 | -1.7% |
| O=C(Nc1cccc(S(=O)(=O)N2CCOCC2)c1)c1cn(-c2ccccc2)nc1-c1ccc(F)cc1 | 6.6% |
| CCCc1cc(=O)[nH]c(SCc2ccccc2)n1 | 13.6% |
| Cc1ncc(CO)c(/C=N/NC(=O)c2ccc(Br)cc2)c1O | 15.7% |
| COc1ccc(/C=C(\C#N)C(=O)OCC(=O)NC(=O)NCCC(C)C)cc1 | -4.9% |

| SMILES | inhibition |
| --- | --- |
| O=C(/C=C/c1ccc([N+](=O)[O-])cc1)N(c1ccccn1)C1CCCCC1 | -38.1% |
| CNC[C@H](O)c1cccc(O)c1 | -1.6% |
| Cc1ccc(NC(=O)COC(=O)c2ccc3c(c2)C(=O)N(CCc2ccccc2)C3=O)c(C)c1 | 4.6% |
| Oc1c(C(c2cccs2)N2CCN(c3ccccc3)CC2)sc2ncnn12 (stereo unspecified) | -6.2% |
| CCOC(=O)c1c(C)c(C(=O)NCc2ccccc2OC)c(C)n1C | 11.8% |
| CC[n+]1c(C)sc2cc(OC)ccc21 | 73.9% (active) |
| Cc1cc(N2CCOCC2)nc2ccc(NC(=O)C3CCC(C)CC3)cc12 (stereo unspecified) | -6% |
| CCc1ccc(/C=C/c2c[nH]c3ccccc23)[n+](CC)c1 | 51.8% (active) |
| CN(C)S(=O)(=O)c1cccc(-c2cn3ccccc3n2)c1 | -3.5% |
| COc1ccc(OC)c(C(C)NC(=O)c2ccco2)c1 (stereo unspecified) | 7% |
| CCOc1ccc(CONS(=O)(=O)c2ccc(NC(C)=O)cc2)cc1Cl | 16.3% |
| Cc1oc2c(O)c(O)ccc2c(=O)c1-c1cnn(-c2ccccc2)c1 | 79.5% (active) |
| CC1CC(C)(C)NC(=S)N1CCCC(=O)N1CCN(c2ccccc2F)CC1 (stereo unspecified) | -3.8% |
| Cc1c(Cc2ccc3c(c2)OCO3)sc(NC(=O)c2cccc3ccccc23)c1C(N)=O | 56.7% (active) |
| CN(C)/N=C/c1c(O)ccc2ccccc12 | 31.9% |
| COc1cc(C(=S)N2CCN(c3ccccc3Cl)CC2)cc(O)c1O | 67.5% (active) |
| COc1cc(C)nc(N2CCC(C(N)=O)CC2)n1 | -2.7% |
| Oc1c(/C=N/Nc2cccc3cccnc23)ccc2ccccc12 | -30.2% |
| COc1ccc(CC(=O)NCc2ccc3c(c2)cc(C)n3C)cc1OC | 6.1% |
| COc1ccc(/C=C2\CC/C(=C\c3ccc(OC)c(OC)c3)C2=O)cc1OC | 25.9% |
| CCOC(=O)c1cnc2ccccc2c1NCCO | -1.9% |
| COc1ccc(C(=O)Nc2nnc(Cc3cccs3)s2)cc1OC | 7.8% |
| CN(Cc1ccncn1)C(=O)CC1C(=O)NCCN1Cc1cccc(Oc2ccccc2)c1 (stereo unspecified) | 4.2% |
| Fc1ccc(-c2nnc3sc(C4COc5ccccc5O4)nn23)cc1 (stereo unspecified) | 0.9% |
| Cc1cc2cc(CN(CC3CCCO3)C(=S)NCc3ccco3)c(=O)[nH]c2cc1C (stereo unspecified) | 9% |
| CN=c1scc(-c2ccco2)n1/N=C/c1ccc(O)c(O)c1 | 53% (active) |

| SMILES | inhibition |
| --- | --- |
| O=C(Cn1nnc(-c2ccccc2)n1)OC1CCOC1=O (stereo unspecified) | -0.6% |
| Cc1ccc(C(=O)Nc2ccc(Cl)cc2C)c(Cl)c1 | -5.9% |
| C=CCN=c1scc(C)n1/N=C/c1ccc(O)c(O)c1 | 49.2% |
| CSc1nccc(Oc2cccc(C#N)c2)n1 | -4.1% |
| COC(=O)/C=C1\SC(=NC(=O)c2ccc(C)cc2)NC1=O | 3.6% |
| CCCCn1c(-c2sccc2C)n[nH]c1=S | 8.1% |
| O=C1c2ccccc2C(=O)N1CN(C(=O)c1ccccc1[N+](=O)[O-])c1ccc(F)cc1 | 13.9% |
| COc1ccc(NC(=O)C2(c3ccccc3)CCCC2)cc1 | 18.9% |
| CCN=c1scc(-c2ccco2)n1/N=C/c1ccc(O)cc1 | -4.3% |
| CCOC(=O)Cc1csc(NC(=O)C(C)(C)CC)n1 | -7.2% |
| COc1cc(CNc2ccc3[nH]c(=O)[nH]c3c2)cc(Br)c1OCC(=O)NC(C)(C)C | 29.5% |
| CC(C)N1CCC2(CC1)N=C(c1ccc3c(c1)OCO3)CC(c1cc(Cl)ccc1O)N2 (stereo unspecified) | 23.4% |
| CCOc1ccc2c(c1)n([O-])c1c([n+]2=O)CCCC1 | 56.8% (active) |
| CCCCCCC1CC(=O)NC(=S)N1 (stereo unspecified) | 4.8% |
| CN(C)c1cccc(C(=O)OCC(=O)Nc2nccs2)c1 | -1.5% |
| COc1ccc(/C=C(/NC(=O)c2ccccc2)C(=O)N/N=C/c2ccncc2)c(OC)c1 | 18.6% |
| CCOC(=O)c1ccc(N=c2ssnc2Cl)cc1 | 66.1% (active) |
| Cc1ccc(C(=O)c2c(NC(=O)c3ccccc3)sc(C)c2C)cc1 | 59.8% (active) |
| COC(=O)C1=C(C)NC(C)=C(C(=O)OC)C1c1ccccc1[N+](=O)[O-] | 83.1% (active) |
| COc1ccc2c(c1O)-c1ccccc1CCN(C)C2 | -0.5% |
| Cc1ccc(C(=O)c2coc3c2C(=O)C(=O)c2ccccc2-3)cc1 | 72.9% (active) |
| Cc1occc1C(=O)NNC(=O)C1CCCCC1 | 20.4% |
| O=C(CNC(=O)c1cccs1)NCC(=O)OCc1cccc(Cl)c1 | 4.5% |
| Oc1ccc(C(=S)N2CCN(c3cccc(Cl)c3)CC2)cc1 | 59.2% (active) |
| CC(C(=O)NCCS(=O)(=O)c1ccc(Cl)cc1)S(=O)(=O)c1ccc(Cl)cc1 (stereo unspecified) | -15.8% |
| Fc1ccc(N=c2ssnc2Cl)c(F)c1 | 80.9% (active) |

| SMILES | inhibition |
| --- | --- |
| COc1ccc(Cc2noc(-c3ccc(OC)c(OC)c3)n2)cc1OC | 1.8% |
| O=C(NCCc1c[nH]c2ccccc12)C(=O)NCC1OCCN1S(=O)(=O)c1ccc(Cl)cc1 (stereo unspecified) | 10% |
| COc1cccc(N2CCN(Cc3ccsc3)CC2)c1 | -5.2% |
| CCN(C(=O)COC(=O)c1cc(-c2ccccc2)nc2c1c(C)nn2-c1ccccc1)C1CCS(=O)(=O)C1 (stereo unspecified) | 14.7% |
| CCOC(=O)C1CCN(C(=O)CC(C)c2ccccc2)CC1 (stereo unspecified) | -0.6% |
| N#CC1=C2SCN(Cc3ccco3)CN2C(=O)CC1c1ccc(Cl)cc1 (stereo unspecified) | 28.7% |
| COc1ccc(C(=O)Nc2ccc(CN3CCCCC3)cc2)cc1 | 3% |
| COc1ccc(N2C(=O)CN(Cc3cc(OC)c(OC)c(OC)c3)C2=S)cc1 | -2.4% |
| CCOC(=O)C(C)n1cnc2c(nnn2-c2cccc(Cl)c2)c1=O (stereo unspecified) | -9.6% |
| Cn1c(=O)c(=O)n(C)c2cc(S(=O)(=O)N3CCC(Cc4ccccc4)CC3)ccc21 | 0.3% |
| O=C(NCCc1ccccc1)c1ccccc1NC(=O)C1CC=CCC1C(=O)O (stereo unspecified) | 5.2% |
| Cc1c(C(=O)OC(C)C(C)C[N+](C)(C)C)oc2ccccc12 (stereo unspecified) | 1.7% |
| CCN(CC)CCNC(=O)C1CCC(=O)N1CCc1ccccc1 (stereo unspecified) | 4.7% |
| O=C(NC1CC1)c1sc2cc([N+](=O)[O-])ccc2c1Cl | 1.4% |
| COc1ccc(OC)c([C@@H]2OCCC=C[C@H]2C)c1 | -2.1% |
| CCCCNC(=O)CSc1nc2ccccc2n1S(=O)(=O)c1ccc(Cl)cc1 | -2.1% |
| Cc1sc2nc(CSc3ccccc3)nc(N3CCC(C(N)=O)CC3)c2c1C | 13.3% |
| COc1cccc(S(=O)(=O)N2CCOCC2)c1 | 1.2% |
| COC(=O)Cc1c(C(=O)OC)nnn1-c1cccc(C(F)(F)F)c1 | 75.8% (active) |
| Cc1ccc(/C=C2/SC(=S)N(CCCC(=O)Nc3ccc(O)cc3)C2=O)cc1 | 22.7% |
| O=c1[nH]c2cc3c(cc2cc1CN(Cc1cccnc1)C(=S)NCc1ccco1)OCCO3 | 59.7% (active) |
| C(=C\c1ccccc1)/C=N/Nc1nc(N2CCOCC2)nc(N2CCOCC2)n1 | -1.4% |
| Oc1c(CN2CCCCC2)cc(Br)c2cccnc12 | 51.6% (active) |
